This is a sample that favours compounds with a hit; in the whole collection about 4.2% have one here.
S1P4 antagonist: S1P4 receptor antagonists, primary screen, cell-based | actives 0.26% (n = 220,000) | inhibition, % at 4.98 µM | Sphingosine 1-phosphate receptor 4 (Homo sapiens), O95977 | S1P4-expressing cells, antagonist mode, reporter read-out; in the data active = inhibition above about 29%;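 also: 0% = wells stimulated with agonist and 100% = vehicle wells without agonist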
Target sequence (O95977 whole entry, looked up): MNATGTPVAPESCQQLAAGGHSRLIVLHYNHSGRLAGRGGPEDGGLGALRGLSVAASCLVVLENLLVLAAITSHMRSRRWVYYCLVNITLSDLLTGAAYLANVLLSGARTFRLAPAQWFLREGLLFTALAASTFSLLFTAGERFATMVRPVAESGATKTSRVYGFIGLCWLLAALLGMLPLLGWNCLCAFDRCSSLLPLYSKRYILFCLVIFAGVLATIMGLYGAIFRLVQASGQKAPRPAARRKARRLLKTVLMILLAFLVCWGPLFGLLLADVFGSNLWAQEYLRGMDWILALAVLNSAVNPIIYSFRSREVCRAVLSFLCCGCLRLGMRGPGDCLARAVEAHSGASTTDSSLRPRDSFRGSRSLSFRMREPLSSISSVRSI
Hsp70 activator: Hsp70 transcriptional activators, primary screen, cell-based, HeLa, Hsp70 promoter luciferase, luminescence, 10 µM | HeLa Hsp70 promoter luciferase reporter; scaled: vehicle 0, proteasome-inhibitor control 100% | actives 0.04% (n = 200,000) | AID 1203, 2008 | activation, % at 10 µM;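 active = activation above the mean across all tested compounds plus 3 SD, cutoff set per campaign, cut at about 5.5% in these data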;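 also: 100% = MG132 at 30 µM as the positive control and 0% = DMSO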
CHOP inh: inhibitors of CHOP promoter induction, primary screen, cell-based, unfolded protein response, luciferase reporter | CHO-K1 CHOP-promoter luciferase, tunicamycin-induced, 15-18 h | inhibition, % at 10 µM | actives 3.8% (n = 220,000);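 active = compounds that reduced the stress-induced luciferase reporter signal by more than about 70% of percent inhibition, limit read from the data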;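 also: 0% = tunicamycin plus vehicle and 100% = wells without tunicamycin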
S1P4 agonist: S1P4 receptor agonists, primary screen, cell-based | Sphingosine 1-phosphate receptor 4 (Homo sapiens), O95977 | S1P4-expressing cell line, agonist reporter assay | activation, % at 4.98 µM | actives 0.35% (n = 220,000) | AID 1509, 2009; in the data active = activation above about 11%;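 also: 0% = DMSO vehicle and 100% = reference agonist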
The depositor's hits bear a star; . = no result shown.

SMILES	S1P4 antagonist	Hsp70 activator	CHOP inh	S1P4 agonist
CC(=O)NC1=C(NC2CCS(=O)(=O)C2)C(=O)c2ccccc2C1=O (stereo unspecified)	2	0	-2	-2
COC(=O)c1cc(Cl)c(NC(=O)/C=C/c2ccc(Cl)cc2)cc1OC	-6	0	32	-1
Cc1ccc(S(=O)(=O)N(CC(=O)N2CCN(c3ccccc3F)CC2)C2CCCCC2)cc1	0	0	69	0
Cc1cccc(NC(=O)CNc2cc(C)ccc2C)c1	13	0	77*	0
COc1ccc(/C=N/N2CCN(C3c4ccccc4-c4ccccc43)CC2)cc1O	1	0	92*	0
O=C1CC(SC(=Nc2ccccc2)Nc2ccccc2)C(=O)N1c1ccc(Cl)c(Cl)c1 (stereo unspecified)	-12	0	90*	1
COc1ccc(NC(=S)NC(NC(=O)c2cccc(Cl)c2)C(Cl)(Cl)Cl)c([N+](=O)[O-])c1 (stereo unspecified)	-3	0	66	-2
O=C(Oc1ccccc1C(=O)Nc1ccccc1)c1ccc(Br)c([N+](=O)[O-])c1	-10	0	84*	1
COc1cc([C@@H]2C[C@H]3CN(c4ccccc4)C(=O)[C@]34CCCN24)cc(OC)c1OC	-2	0	78*	1
COc1cccc(NC(=O)CCCOc2cc(=O)n(C)c3ccccc23)c1	-5	0	-7	-2
Cc1ccc(C(=O)Nc2nc(C(C)(C)C)cs2)s1	-11	0	77*	-1
CC(C)(C)C1CCc2onc(C(=O)Nc3cccnc3)c2C1 (stereo unspecified)	-6	0	48	1
CC(C)(C)c1ccc(C(=O)Nc2ccccc2NC(=O)c2ccco2)cc1	-30	0	72*	1
CCC(C)[C@H](NC(=O)NCc1ccc(OC)c(OC)c1)C(=O)O (stereo partly specified)	0	.	4	0
Nc1nonc1C(=O)NCCNCc1cc(Br)ccc1OCc1ccc(F)cc1	-8	0	62	-1
COC(=O)c1c(-c2cccc3ccccc23)csc1NC(=O)Cc1ccc(OC)c(OC)c1	-5	0	73*	0
Cc1ccc(CC(=O)Nc2ncc([N+](=O)[O-])s2)cc1	5	0	1	0
COC(=O)c1c(NC(C)=O)sc(C(=O)Nc2ccccc2)c1C	-1	0	-31	-1
CN(C)c1ccc(-c2nn3c(-c4ccc(Cl)cc4)nnc3s2)cc1	-24	0	-8	1
CCOc1ccc(NC(=O)Nc2cccc(C(=O)O)c2)cc1	-9	-1	93*	0
Oc1cccc(C(O)CNCc2ccc(OCc3ccc(Cl)cc3Cl)cc2)c1 (stereo unspecified)	-18	0	104*	2
O=C(Nc1ccc2c(c1)OCO2)N1CCN(c2ccc(F)cc2)CC1	12	0	78*	1
Cc1nn(Cc2ccccc2)c(C)c1/C=N/NC(=O)CNc1cccc(C(F)(F)F)c1	-24	0	70*	0
O=C(Nc1ccc(F)cc1F)Nc1csc2ccccc12	15	.	-10	2
Cc1ccsc1-c1nc(CSCC(=O)NCc2ccc3c(c2)OCO3)c(C)o1	1	0	81*	0
SMILES	S1P4 antagonist	Hsp70 activator	CHOP inh	S1P4 agonist
Cc1ccc2nc(SCC(=O)Nc3ccc(C(N)=O)cc3)[nH]c2c1	-9	0	24	0
CC(C)CC(=O)N1CCN(Cc2cccc([N+](=O)[O-])c2)CC1	-5	0	9	3
Cc1ccc(C(=O)NCC2(c3ccccc3)CCCC2)cc1	-11	0	33	3
COc1ccc(CCN(C(=O)C(F)(F)F)C(C(=O)NC2CCCCC2)c2cccs2)cc1 (stereo unspecified)	0	0	16	2
O=[N+]([O-])c1ccc(Oc2ccc(F)cc2)c2ccncc12	-24	0	77*	2
Oc1ccc(/C=N/Nc2ccnc3cc(Cl)ccc23)c(O)c1	-5	.	90*	1
O=C1c2ccc3c4c(ccc(c24)C(=O)N1c1cccc(O)c1)CC3	-7	0	93*	2
CC1CCCCC1NC(=O)C1CCN(C(=O)NC2CCCCC2)CC1 (stereo unspecified)	-15	0	-11	-2
Cc1cccnc1NC(=O)COc1ccc2oc3c(c2c1)CCCC3	11	0	36	3
CCC(C)c1ccc(-c2cc(C(=O)OCC(=O)Nc3cc(C)on3)c3ccccc3n2)cc1 (stereo unspecified)	-10	0	85*	1
CS(=O)(=O)n1nc(-c2ccc(Cl)cc2)nc1N	3	0	-3	0
Cc1cc(C)n(-c2cccc(CN3CCC(CO)(Cc4ccccc4)CC3)c2)n1	4	0	8	0
O=C(/C(=C/O)N=Nc1ccccc1)c1ccc(Cl)cc1	-17	0	92*	1
CCN(CC)c1cccc(OC2=NS(=O)(=O)c3ccccc32)c1	2	0	81*	1
CC1=C(OC(=O)c2ccccc2)C(C)(C)C(c2ccc(Br)cc2)OC1=O (stereo unspecified)	-36	0	91*	-1
N#CC(c1cccc(Cl)c1)c1ccc2c(C(F)(F)F)cc(C(F)(F)F)nc2n1 (stereo unspecified)	0	0	102*	0
Cc1nc2nc[nH]n2c(=O)c1CCOC(=O)c1ccccc1F	-1	0	11	1
COc1ccc(/C=C/C(=O)Nc2cc(C)on2)cc1	-16	0	-1	2
Cc1cccc(N2CCN(C(=S)Nc3ccc4nc(N5CCN(C)CC5)cc(C)c4c3)CC2)c1C	9	0	105*	0
O=c1cc2c(nn1Cc1ccc(Cl)cc1)-c1ccccc1CC2	5	0	88*	1
Cc1cccc(CCNC(=O)CCS(=O)(=O)c2ccc(Br)cc2)c1	-20	0	10	2
Cc1ccc(/C=N/Nc2ccnc3cc(Cl)ccc23)c(C)c1	-10	0	105*	4
CC(C)Cc1nc2oc3c(=O)[nH]cnc3c2c2c1CCC2	1	0	2	-4
Cc1ccccc1NS(=O)(=O)c1ccc(F)cc1	-21	0	28	1
CC1CCc2ccc(F)cc2N1S(=O)(=O)c1cccs1 (stereo unspecified)	8	0	83*	2
SMILES	S1P4 antagonist	Hsp70 activator	CHOP inh	S1P4 agonist
CCCCCc1cc(=O)oc2c(C(CCN3CCCC(C)C3)c3ccc(OC)cc3)c(OC)cc(OC)c12 (stereo unspecified)	.	.	71*	.
Cn1c2ccccc2c(=O)c2c(=O)n(Cc3ccco3)c(-c3ccc(C(C)(C)C)cc3)nc21	-9	.	89*	1
O=C1CCCC2=C1C(c1cccs1)n1nc(SCc3ccc(C(=O)O)cc3)nc1N2 (stereo unspecified)	-1	.	4	0
COc1ccc2cc(C(=O)NCc3ccccc3)c(=Nc3ccc(C(=O)O)cc3)oc2c1	-6	0	46	2
COc1ccc(-c2coc3cc4oc(=O)c5ccccc5c4cc23)cc1F	-9	0	5	7
CCCCOC(=O)c1ccc(NC(=O)Nc2ccc(OC)c(OC)c2)cc1	-2	0	83*	-2

High-throughput results from PubChem BioAssay.
